# Data from the supplement of paper PMC10849652.
# Targets with a hit are over-represented here; the source holds about 7,900 in all. About 0.6% of all pairs of compound and target were hits. Values without a mark were called inactive.
# How the values were obtained:
# Experiment in all cases: log2 fold change, soluble protein after heating vs DMSO (PISA); higher = thermal stabilisation; K562 cells, 10 uM, 30 min; active = over 0.2 and 3.5 SD of the protein, either way, in both replicates (recomputed)
# [1] = compound: CS(=O)(=O)c1ccc(-c2cnc(N)c(C(=O)Nc3ccccc3)n2)cc1
# Outline: (§1)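 K562 cells at 2×10^6 cells/mL were exposed to 10 μM compound for 30 min, then aliquots were heated for 3 min across 48°C-58°C, pooled, and extracted in PBS containing 0.5% NP-40 at 4°C. The supernatant after 21,000xg for 90 min was taken as soluble protein and measured by TMTpro 16plex LC-MS/MS with channel sums equalised. Thermal stability is reported relative to control samples, with values from duplicates. Fold changes are given on a log2 scale.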
# [2] = compound: C[C@@H](Oc1cc(-c2cnn(C3CCNCC3)c2)cnc1N)c1c(Cl)ccc(F)c1Cl [crizotinib]
# Outline: as §1
# [3] = compound: C[C@@H]1COCCN1C2=NC(=NC(=C2)C3(CC3)S(=O)(=O)C)C4=C5C=CNC5=CC=C4
# Outline: as §1
# [4] = compound: C[C@H](C1=CC=C(C=C1)C(=O)NC2=C3C=CNC3=NC=C2)N
# Outline: as §1
# [5] = compound: C[C@H](Nc1ncnc2nc[nH]c12)c1cc2cccc(Cl)c2c(=O)n1-c1ccccc1 [duvelisib]
# Outline: as §1
# [6] = compound: Cc1cc(Nc2cc(CN3CCOCC3)c3nc(C)c(Cc4ccc(Cl)cc4F)n3n2)n[nH]1 [gandotinib]
# Outline: as §1
# [7] = compound: Cc1cc(Nc2cc(N3CCN(C)CC3)nc(Sc3ccc(NC(=O)C4CC4)cc3)n2)n[nH]1 [tozasertib]
# Outline: as §1
# [8] = compound: Cc1cc(SCc2sc(-c3ccc(C(F)(F)F)cc3)nc2C)ccc1OCC(=O)O
# Outline: as §1
# [9] = compound: Cc1ccc(-n2nc(C(C)(C)C)cc2NC(=O)Nc2ccc(OCCN3CCOCC3)c3ccccc23)cc1 [doramapimod]
# Outline: as §1
# [10] = compound: Cc1ccc(C(=O)N(CCCN)[C@@H](c2nc3cc(Cl)ccc3c(=O)n2Cc2ccccc2)C(C)C)cc1 [ispinesib]
# Outline: as §1
# Chain of UniProt Q9UER7 (Q9UER7 whole entry, looked up): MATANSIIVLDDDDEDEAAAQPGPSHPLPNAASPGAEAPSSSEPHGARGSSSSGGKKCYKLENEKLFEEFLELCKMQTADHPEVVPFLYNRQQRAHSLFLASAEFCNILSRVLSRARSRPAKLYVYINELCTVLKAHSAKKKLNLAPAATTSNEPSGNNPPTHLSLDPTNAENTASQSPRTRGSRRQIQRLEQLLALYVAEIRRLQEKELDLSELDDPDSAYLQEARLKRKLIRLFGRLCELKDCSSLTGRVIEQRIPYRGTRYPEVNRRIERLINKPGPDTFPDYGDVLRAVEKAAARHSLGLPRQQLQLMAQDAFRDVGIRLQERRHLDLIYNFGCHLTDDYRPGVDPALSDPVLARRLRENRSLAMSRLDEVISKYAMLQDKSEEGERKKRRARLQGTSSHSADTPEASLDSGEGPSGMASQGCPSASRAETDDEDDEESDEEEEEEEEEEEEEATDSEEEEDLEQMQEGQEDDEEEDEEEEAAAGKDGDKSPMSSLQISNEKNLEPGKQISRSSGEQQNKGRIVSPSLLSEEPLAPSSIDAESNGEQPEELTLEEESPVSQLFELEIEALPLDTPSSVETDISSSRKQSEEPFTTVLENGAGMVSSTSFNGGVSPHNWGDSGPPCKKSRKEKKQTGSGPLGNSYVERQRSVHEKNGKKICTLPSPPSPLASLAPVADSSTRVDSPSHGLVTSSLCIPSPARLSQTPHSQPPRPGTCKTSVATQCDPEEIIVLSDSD
# Chain of UniProt Q6UX04 (Q6UX04 whole entry, looked up): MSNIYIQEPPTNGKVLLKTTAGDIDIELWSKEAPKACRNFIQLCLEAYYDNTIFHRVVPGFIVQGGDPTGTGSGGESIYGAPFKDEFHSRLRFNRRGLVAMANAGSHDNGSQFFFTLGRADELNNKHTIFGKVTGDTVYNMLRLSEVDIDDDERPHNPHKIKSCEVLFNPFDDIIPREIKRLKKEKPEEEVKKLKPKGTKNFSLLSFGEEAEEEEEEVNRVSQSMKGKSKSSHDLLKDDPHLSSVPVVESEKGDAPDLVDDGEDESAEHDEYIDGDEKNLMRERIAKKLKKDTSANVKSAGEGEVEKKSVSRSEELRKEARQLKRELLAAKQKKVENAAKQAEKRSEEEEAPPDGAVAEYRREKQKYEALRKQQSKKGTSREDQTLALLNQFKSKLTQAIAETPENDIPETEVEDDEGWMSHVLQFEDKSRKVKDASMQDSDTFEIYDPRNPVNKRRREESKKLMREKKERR
# Chain of UniProt Q6P3W2 (Q6P3W2 whole entry, looked up): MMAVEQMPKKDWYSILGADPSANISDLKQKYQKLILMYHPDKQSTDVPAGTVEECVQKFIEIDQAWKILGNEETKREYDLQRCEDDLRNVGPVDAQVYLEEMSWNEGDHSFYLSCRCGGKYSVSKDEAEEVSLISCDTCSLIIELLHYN
# Chain of UniProt P39880 (P39880 whole entry, looked up): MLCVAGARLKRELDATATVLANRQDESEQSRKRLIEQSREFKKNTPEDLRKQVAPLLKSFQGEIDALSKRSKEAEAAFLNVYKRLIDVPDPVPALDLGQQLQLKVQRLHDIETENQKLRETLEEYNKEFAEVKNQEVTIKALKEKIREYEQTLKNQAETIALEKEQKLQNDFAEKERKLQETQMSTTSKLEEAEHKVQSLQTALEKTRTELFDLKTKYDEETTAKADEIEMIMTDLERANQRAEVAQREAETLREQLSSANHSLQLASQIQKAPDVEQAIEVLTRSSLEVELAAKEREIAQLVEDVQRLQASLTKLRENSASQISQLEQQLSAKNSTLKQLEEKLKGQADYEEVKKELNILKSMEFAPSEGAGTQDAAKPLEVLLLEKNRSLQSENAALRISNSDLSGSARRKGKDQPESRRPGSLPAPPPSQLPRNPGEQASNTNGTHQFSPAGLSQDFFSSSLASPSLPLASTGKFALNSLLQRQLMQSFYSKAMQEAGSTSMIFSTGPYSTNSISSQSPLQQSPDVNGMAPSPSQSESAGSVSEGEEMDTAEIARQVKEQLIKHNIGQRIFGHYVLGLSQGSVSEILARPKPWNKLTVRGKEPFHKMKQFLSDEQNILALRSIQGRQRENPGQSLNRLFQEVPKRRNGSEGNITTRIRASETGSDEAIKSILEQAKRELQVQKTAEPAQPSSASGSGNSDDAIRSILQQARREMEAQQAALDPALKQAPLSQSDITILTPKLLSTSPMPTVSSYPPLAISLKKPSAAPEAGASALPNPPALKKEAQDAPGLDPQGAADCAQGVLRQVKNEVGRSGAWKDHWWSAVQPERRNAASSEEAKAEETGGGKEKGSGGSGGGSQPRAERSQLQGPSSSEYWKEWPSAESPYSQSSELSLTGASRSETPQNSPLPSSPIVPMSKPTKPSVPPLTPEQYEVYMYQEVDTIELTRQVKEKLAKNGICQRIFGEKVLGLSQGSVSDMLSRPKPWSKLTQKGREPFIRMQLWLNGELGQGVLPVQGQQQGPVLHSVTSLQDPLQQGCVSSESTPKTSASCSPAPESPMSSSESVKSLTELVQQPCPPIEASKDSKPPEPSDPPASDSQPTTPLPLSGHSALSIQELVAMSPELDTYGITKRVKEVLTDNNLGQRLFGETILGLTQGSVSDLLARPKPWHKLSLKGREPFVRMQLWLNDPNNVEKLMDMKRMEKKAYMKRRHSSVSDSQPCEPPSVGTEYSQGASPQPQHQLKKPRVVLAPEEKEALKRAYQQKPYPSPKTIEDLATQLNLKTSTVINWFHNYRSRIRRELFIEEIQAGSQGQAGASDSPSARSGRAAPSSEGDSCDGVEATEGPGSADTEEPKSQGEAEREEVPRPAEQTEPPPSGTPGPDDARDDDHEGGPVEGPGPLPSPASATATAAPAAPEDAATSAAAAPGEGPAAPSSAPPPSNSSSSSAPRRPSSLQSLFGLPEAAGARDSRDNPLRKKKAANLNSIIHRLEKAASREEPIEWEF
# Chain of UniProt P98082 (P98082 whole entry, looked up): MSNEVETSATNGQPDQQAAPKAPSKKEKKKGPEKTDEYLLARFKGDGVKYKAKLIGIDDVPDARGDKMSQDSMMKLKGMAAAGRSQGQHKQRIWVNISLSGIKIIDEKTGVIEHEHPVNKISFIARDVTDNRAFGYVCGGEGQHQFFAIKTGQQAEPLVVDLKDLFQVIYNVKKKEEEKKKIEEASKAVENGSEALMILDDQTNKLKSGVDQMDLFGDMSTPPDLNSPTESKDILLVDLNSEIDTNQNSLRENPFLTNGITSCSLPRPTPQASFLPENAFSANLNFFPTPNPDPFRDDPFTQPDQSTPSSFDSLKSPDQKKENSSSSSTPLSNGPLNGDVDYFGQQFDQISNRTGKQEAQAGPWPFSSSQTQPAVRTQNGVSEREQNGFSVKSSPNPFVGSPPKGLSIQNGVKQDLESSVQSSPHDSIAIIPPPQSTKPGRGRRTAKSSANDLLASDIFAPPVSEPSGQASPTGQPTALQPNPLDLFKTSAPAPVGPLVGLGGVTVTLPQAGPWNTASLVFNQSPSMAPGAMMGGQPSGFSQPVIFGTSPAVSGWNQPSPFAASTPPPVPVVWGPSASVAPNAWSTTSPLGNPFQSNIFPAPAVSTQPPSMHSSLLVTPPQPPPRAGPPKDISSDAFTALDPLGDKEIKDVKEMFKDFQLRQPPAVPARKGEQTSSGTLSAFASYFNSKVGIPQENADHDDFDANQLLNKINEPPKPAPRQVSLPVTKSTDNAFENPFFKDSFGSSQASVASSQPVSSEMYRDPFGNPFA
# Chain of UniProt Q9GZT9 (Q9GZT9 whole entry, looked up): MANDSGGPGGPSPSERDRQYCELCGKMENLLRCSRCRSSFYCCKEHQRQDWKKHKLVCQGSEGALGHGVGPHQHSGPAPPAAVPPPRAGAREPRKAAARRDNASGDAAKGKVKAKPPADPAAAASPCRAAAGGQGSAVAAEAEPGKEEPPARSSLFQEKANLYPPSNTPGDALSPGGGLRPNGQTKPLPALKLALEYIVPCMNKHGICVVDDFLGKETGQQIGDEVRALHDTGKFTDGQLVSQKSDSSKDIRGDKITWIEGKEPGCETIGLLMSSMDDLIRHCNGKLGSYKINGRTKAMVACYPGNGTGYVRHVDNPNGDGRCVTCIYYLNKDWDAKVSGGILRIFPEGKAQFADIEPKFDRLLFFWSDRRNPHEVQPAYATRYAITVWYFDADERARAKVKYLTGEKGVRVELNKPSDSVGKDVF
# Chain of UniProt Q96G46 (Q96G46 whole entry, looked up): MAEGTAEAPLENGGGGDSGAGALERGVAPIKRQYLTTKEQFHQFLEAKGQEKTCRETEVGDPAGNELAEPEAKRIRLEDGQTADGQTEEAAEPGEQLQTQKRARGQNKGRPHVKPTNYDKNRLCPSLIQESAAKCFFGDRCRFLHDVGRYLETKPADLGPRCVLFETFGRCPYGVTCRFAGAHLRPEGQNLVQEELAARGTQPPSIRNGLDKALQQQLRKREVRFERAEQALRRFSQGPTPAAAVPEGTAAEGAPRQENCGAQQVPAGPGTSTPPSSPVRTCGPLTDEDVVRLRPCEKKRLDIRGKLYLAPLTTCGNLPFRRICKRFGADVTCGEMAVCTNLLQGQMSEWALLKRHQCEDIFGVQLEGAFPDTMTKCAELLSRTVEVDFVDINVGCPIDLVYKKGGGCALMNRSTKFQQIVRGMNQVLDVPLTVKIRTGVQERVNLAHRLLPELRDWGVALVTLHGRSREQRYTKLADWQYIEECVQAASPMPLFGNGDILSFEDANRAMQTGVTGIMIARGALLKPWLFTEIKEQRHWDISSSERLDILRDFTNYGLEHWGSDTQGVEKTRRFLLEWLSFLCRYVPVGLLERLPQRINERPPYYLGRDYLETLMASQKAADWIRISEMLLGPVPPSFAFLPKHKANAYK
# Chain of UniProt Q9NSI2 (Q9NSI2 whole entry, looked up): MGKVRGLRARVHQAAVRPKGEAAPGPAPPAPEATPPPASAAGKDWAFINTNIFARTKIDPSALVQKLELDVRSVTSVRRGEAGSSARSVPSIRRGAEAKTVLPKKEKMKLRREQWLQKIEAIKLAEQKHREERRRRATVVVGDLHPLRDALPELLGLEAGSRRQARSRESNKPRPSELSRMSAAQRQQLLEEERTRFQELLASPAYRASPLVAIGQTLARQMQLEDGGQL
Target,log2 fold change [1],log2 fold change [2],log2 fold change [3],log2 fold change [4],log2 fold change [5],log2 fold change [6],log2 fold change [7],log2 fold change [8],log2 fold change [9],log2 fold change [10]
ERCC2 (UniProt P18074),0.011,0.059,-0.046,-0.013,-0.035,-0.035,-0.014,0.08,0.031,-0.045
EXOC7 (UniProt Q9UPT5),-0.062,-0.25,-0.028,0.034,0.027,-0.122,0.027,0.05,-0.029,-0.346 (active)
"FADS1, A0A0A0MR51",0.096,-0.049,-0.019,-0.026,0.016,0.434 (active),-0.011,-0.007,0,-0.252 (active)
CTNNB1 (UniProt P35222),0.666 (active),0.024,-0.087,-0.102,0.086,0.336,0.03,-0.024,0.047,0.078
FAF2 (UniProt Q96CS3),0.049,-0.056,0.042,0.049,0.031,0.022,0.016,0.059,0.023,-0.011
ERLIN1 (UniProt O75477),0.012,-0.039,-0.038,0.099,-0.021,-0.04,0.025,0.148,0.057,-0.27 (active)
CUX1 isoform 3 (UniProt P39880),0.02,-0.023,0.086,-0.002,0.064,-0.048,0.029,-0.026,0.019,-0.101
DBR1 (UniProt Q9UK59),-0.034,-0.022,0.061,-0.014,-0.072,0.003,-0.051,0.01,0.02,0.058
ETNK1 (UniProt Q9HBU6),-0.006,-0.022,0.088,-0.032,0.075,-0.057,0.021,0.118,0.001,0.059
EGLN1 (UniProt Q9GZT9),0.01,-0.029,-0.064,-0.035,0.029,-0.036,0.044,0,-0.014,-0.04
CWC27 (UniProt Q6UX04),0.03,0.14,0.145,-0.001,0.144,0.033,0.077,0.169,-0.091,-0.017
DPP8 (UniProt Q6V1X1),0.04,-0.003,0.011,-0.048,0.025,-0.038,-0.027,0.006,0.008,0.019
ELF1 (UniProt P32519),0.093,-0.06,-0.006,-0.007,0.032,,0.008,0.057,-0.039,-0.038
DAB2 (UniProt P98082),-0.04,-0.099,0.049,-0.052,-0.021,-0.021,-0.023,0.069,0.022,-0.091
DUS3L (UniProt Q96G46),-0.015,0.112,0.019,-0.075,-0.005,-0.027,0.043,0.022,0.033,0
DCP2 (UniProt Q8IU60),-0.211,0.779 (active),0.119,0.009,-0.049,,0.219,0.095,0.147,-0.045
DNAJC24 (UniProt Q6P3W2),-0.054,0.055,-0.031,-0.004,-0.028,,0.05,-0.024,0.038,0.01
DDX5 (UniProt P17844),0.035,-0.16,0.135,0.125,0.041,-0.016,0.012,0.165,-0.044,0.052
FAM193B (UniProt Q96PV7),-0.065,-0.081,-0.097,0.348,-0.18,,0.062,-0.189,-0.046,
DAXX (UniProt Q9UER7),0.154,0.098,,0.106,-0.001,0.313,-0.167,0.006,0,-0.062
EBNA1BP2 (UniProt Q99848),-0.013,-0.025,-0.236,0.394,-0.138,0.104,0.191,0.025,0.282,0.21
DNAJC1 (UniProt Q96KC8),-0.021,-0.148,0.009,0.023,0.027,-0.094,-0.035,0.009,0.002,-0.356 (active)
DYNC1I2 isoform 2 (UniProt Q13409),0.185,-0.05,-0.02,-0.647 (active),,,0.044,,-0.079,0.06
FAM207A (UniProt Q9NSI2),0.009,0.075,0.08,,0.128,-0.039,0.053,-0.098,0.101,-0.077
DSN1 (UniProt Q9H410),-0.015,-0.016,0.086,-0.05,0.098,,0.026,-0.07,0.007,0.055
DDX11 (UniProt Q96FC9),0.02,-0.01,-0.144,,0.05,,-0.068,0.015,0.224,0.012
EXOSC10 (UniProt Q01780),0.126,0.043,0.063,-0.015,0.09,0.527,-0.118,-0.138,0.097,-0.441
ENTPD7 (UniProt Q9NQZ7),0.256,0.084,-0.037,,-0.178,,0.185,0.014,0.025,
EIF3J isoform 2 (UniProt O75822),0.035,0.049,-0.043,,0.161,,-0.136,-0.038,0.011,
